This passage reports log2 fold change results from the supplement of paper PMC10849652.

What all share (test): log2 fold change, soluble protein after heating vs DMSO (PISA); higher = thermal stabilisation; K562 lysate, 10 uM; active = over 0.2 and 3.5 SD of the protein, either way, in both replicates (recomputed)
Compound in one assay: CN1CC[C@H](c2c(O)cc(O)c3c(=O)cc(-c4ccccc4Cl)oc23)[C@H](O)C1 [alvocidib]
A digest of the protocol: (§1)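 Following dounce homogenisation of K562 pellets in PBS pH 7.4 with 1 mM MgCl2, crude extract at 1 mg/mL protein was incubated for 30 min with 10 μM compound. Aliquots were then heated for 3 min over 48°C-58°C and pooled, NP-40 was added to 0.5% at 4°C, and soluble protein was recovered as the supernatant at 21,000xg for 90 min. Channel-sum-equalised TMTpro 16plex LC-MS/MS quantified this protein. Each value, from duplicates, is a log-two fold change in thermal stability relative to solvent controls.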

Compound in another assay: CN1CCc2c(c3ccccc3n2Cc2ccc(C(=O)NO)cc2)C1 [Tubastatin A]
A digest of the protocol:
as §1

Compound in assay [1]: CNC(=O)C1=CC=CC=C1NC2=NC(=NC=C2Cl)NC3=C(C=C(C=C3)N4CCOCC4)OC
A digest of the protocol:
as §1

Compound in the next assay: CNC(=O)c1ccc(Nc2ncc(C(F)(F)F)c(NCc3nccnc3N(C)S(C)(=O)=O)n2)cc1 [defactinib]
The method, boiled down: as §1

Compound in assay [2]: CNc1nc(-c2ccc3c(N)n[nH]c3c2)cc(N2C[C@@H](C(=O)NC3CCCCC3)CC[C@H]2C)n1
A digest of the protocol:
as §1

Compound in the next assay: COC(=O)N[C@@H](C)CNc1nccc(-c2cn(C(C)C)nc2-c2cc(Cl)cc(NS(C)(=O)=O)c2F)n1 [encorafenib]
A digest of the protocol: as §1

Compound in assay [3]: COC(=O)[C@H](CCSC)NC(=O)C1=C(C=C(C=C1)NC[C@H](CS)N)C2=CC=CC=C2
A digest of the protocol: as §1

Compound in the next assay: COc1cc(Nc2ncc3c(n2)-c2ccc(Cl)cc2C(c2c(F)cccc2OC)=NC3)ccc1C(=O)O [alisertib]
A digest of the protocol:
as §1

Compound in assay [4]: COc1cc2nc(-c3cc(F)ccc3O)nc(N[C@@H]3CNC[C@H]3C(C)(C)O)c2cc1OC
The method, boiled down: as §1

Compound in another assay: COc1cc2ncnc(Nc3ccc(F)c(Cl)c3)c2cc1OCCCN1CCOCC1 [gefitinib]
The method, boiled down:
as §1

Compound in a further assay: CS(=O)(=O)CCNCc1ccc(-c2ccc3ncnc(Nc4ccc(OCc5cccc(F)c5)c(Cl)c4)c3c2)o1 [lapatinib]
The method, boiled down:
as §1

Compound in the next assay: CS(=O)(=O)N1CCN(Cc2cc3nc(-c4cccc5[nH]ncc45)nc(N4CCOCC4)c3s2)CC1 [pictilisib]
A digest of the protocol: as §1

Compound in a further assay: C[C@@H](Oc1cc(-c2cnn(C3CCNCC3)c2)cnc1N)c1c(Cl)ccc(F)c1Cl [crizotinib]
A digest of the protocol:
as §1

Compound in assay [5]: C[C@H](C1=CC=C(C=C1)C(=O)NC2=C3C=CNC3=NC=C2)N
A digest of the protocol:
as §1

Compound in the next assay: C[C@H](Nc1ncnc2nc[nH]c12)c1cc2cccc(Cl)c2c(=O)n1-c1ccccc1 [duvelisib]
The method, boiled down: as §1

Compound in the next assay: Cc1cc(Nc2cc(CN3CCOCC3)c3nc(C)c(Cc4ccc(Cl)cc4F)n3n2)n[nH]1 [gandotinib]
The method, boiled down: as §1

Compound in a further assay: Cc1cc(Nc2cc(N3CCN(C)CC3)nc(Sc3ccc(NC(=O)C4CC4)cc3)n2)n[nH]1 [tozasertib]
A digest of the protocol:
as §1

Compound in the next assay: Cc1ccc(-n2nc(C(C)(C)C)cc2NC(=O)Nc2ccc(OCCN3CCOCC3)c3ccccc23)cc1 [doramapimod]
The method, boiled down:
as §1

Compound in a further assay: Cc1ccc(NC(=O)c2ccc(CN3CC[C@H](N(C)C)C3)c(C(F)(F)F)c2)cc1Nc1nccc(-c2cncnc2)n1 [bafetinib]
The method, boiled down:
as §1

Compound in assay [6]: Cc1cccc(CC(=O)N2CCc3c2ccc(-c2cn(C)c4ncnc(N)c24)c3F)n1
A digest of the protocol: as §1

Of roughly 8,800 targets only a part is listed; those with a hit were picked by preference. About 0.5% of all pairs of compound and target were hits. A number with no mark means an inactive call.

UniProt O00139, sequence (O00139 whole entry, looked up): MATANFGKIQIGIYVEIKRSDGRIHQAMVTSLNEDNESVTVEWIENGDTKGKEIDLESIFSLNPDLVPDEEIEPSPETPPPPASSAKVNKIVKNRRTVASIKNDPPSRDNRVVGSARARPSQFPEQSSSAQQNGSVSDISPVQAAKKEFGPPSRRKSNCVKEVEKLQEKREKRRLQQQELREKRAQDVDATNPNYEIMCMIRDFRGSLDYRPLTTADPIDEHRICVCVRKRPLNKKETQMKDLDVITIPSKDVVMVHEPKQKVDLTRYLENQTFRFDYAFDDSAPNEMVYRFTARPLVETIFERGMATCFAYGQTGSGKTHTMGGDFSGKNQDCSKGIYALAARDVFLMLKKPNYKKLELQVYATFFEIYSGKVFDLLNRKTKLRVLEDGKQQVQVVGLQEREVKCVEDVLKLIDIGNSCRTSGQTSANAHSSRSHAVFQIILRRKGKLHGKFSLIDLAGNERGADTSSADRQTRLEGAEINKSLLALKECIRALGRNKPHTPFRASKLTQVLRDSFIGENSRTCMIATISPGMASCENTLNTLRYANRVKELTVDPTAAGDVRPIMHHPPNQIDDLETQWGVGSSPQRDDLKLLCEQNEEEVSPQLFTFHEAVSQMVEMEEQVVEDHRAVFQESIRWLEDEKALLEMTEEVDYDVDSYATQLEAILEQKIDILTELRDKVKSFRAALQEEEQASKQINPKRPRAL
UniProt Q6P0Q8, sequence (Q6P0Q8 whole entry, looked up): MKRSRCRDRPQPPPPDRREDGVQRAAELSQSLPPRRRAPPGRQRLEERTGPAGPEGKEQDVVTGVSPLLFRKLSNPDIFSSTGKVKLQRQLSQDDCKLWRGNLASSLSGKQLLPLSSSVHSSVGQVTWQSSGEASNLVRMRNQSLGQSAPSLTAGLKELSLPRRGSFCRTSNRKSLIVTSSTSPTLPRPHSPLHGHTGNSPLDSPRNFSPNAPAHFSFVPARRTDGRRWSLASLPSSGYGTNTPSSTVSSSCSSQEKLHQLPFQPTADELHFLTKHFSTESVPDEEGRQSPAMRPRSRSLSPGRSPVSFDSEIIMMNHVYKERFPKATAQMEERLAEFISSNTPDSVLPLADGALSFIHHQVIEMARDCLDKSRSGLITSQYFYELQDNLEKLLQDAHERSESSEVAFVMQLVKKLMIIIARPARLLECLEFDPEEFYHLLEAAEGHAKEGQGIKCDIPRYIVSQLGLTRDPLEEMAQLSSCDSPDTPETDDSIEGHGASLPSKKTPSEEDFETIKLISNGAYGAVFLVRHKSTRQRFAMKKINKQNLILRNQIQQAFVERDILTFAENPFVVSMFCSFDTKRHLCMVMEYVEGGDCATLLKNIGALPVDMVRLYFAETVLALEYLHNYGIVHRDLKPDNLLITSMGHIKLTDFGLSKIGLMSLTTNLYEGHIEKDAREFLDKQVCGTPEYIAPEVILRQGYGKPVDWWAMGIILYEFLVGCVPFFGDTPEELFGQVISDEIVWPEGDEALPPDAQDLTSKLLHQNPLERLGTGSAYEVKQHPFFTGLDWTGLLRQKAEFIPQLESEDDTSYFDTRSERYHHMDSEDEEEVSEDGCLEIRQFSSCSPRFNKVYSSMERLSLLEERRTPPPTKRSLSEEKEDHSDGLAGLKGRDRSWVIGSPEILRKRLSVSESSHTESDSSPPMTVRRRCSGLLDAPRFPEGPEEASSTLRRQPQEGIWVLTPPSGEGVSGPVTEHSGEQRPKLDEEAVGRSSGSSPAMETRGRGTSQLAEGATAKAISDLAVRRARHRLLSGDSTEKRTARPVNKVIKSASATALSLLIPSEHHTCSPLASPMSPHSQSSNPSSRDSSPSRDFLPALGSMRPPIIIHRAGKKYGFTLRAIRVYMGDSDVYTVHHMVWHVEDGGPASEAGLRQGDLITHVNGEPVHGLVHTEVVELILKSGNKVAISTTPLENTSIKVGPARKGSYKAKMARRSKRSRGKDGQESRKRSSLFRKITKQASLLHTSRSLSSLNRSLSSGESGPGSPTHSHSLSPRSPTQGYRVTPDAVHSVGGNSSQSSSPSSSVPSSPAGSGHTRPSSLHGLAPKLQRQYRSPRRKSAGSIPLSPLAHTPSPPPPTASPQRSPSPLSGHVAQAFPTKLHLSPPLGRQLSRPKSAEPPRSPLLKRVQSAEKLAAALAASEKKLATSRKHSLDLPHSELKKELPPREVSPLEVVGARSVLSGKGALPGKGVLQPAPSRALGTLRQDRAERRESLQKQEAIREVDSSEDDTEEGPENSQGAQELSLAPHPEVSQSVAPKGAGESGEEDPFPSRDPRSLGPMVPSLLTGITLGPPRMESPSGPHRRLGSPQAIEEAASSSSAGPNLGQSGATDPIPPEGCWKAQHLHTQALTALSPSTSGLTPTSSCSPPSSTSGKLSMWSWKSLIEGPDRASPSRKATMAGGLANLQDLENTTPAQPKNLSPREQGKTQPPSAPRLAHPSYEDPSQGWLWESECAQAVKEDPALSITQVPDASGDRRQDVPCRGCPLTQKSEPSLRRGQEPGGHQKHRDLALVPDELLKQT
UniProt Q02750, sequence (Q02750 whole entry, looked up): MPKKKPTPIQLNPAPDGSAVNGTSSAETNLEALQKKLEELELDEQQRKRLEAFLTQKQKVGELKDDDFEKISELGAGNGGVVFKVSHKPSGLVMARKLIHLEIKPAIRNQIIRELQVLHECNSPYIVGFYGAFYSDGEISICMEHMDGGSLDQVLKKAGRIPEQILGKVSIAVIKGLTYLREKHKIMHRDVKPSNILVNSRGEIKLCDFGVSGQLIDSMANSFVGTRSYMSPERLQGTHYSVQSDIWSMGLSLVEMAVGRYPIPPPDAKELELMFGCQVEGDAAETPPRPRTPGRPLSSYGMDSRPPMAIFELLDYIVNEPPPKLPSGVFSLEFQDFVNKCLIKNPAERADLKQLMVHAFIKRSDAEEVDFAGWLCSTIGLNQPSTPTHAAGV
UniProt Q9Y250, sequence (Q9Y250 whole entry, looked up): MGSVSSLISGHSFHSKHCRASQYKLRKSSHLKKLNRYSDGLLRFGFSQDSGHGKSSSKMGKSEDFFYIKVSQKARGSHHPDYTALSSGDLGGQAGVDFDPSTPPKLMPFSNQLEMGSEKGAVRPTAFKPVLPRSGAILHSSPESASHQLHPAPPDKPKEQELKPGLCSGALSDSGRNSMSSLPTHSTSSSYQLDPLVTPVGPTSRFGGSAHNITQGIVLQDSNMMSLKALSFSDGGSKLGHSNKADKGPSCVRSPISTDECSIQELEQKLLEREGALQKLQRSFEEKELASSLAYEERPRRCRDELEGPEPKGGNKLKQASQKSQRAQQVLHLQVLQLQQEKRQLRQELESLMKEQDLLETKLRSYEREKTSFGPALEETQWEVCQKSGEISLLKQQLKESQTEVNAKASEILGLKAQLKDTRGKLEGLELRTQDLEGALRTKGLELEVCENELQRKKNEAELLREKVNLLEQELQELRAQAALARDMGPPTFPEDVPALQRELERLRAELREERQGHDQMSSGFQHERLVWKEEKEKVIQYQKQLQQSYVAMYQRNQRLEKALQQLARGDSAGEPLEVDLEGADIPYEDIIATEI

In the case of MAP2K1 (UniProt Q02750), the log2 fold change with alvocidib is 0.06; with Tubastatin A it was -0.011; in assay [1], 0.066; with defactinib it was 0.013; in assay [2], 0.028; with encorafenib, -0.07. Also, the log2 fold change in assay [3] was -0.063; in the assay with alisertib it was -0.036; in [4], 0.021; in the assay with gefitinib, 0.029; with lapatinib, -0.065; with pictilisib, -0.009. Besides, the log2 fold change with crizotinib was 0.001; in [5] it was 0.204; in the assay with duvelisib, -0.021; with gandotinib it was -0.042; with tozasertib, 0.152; with doramapimod it was -0.002. The log2 fold change with bafetinib was -0.027; in assay [6], -0.047.

Consider KIF26A (UniProt Q9ULI4), for which the log2 fold change in the assay with alvocidib was 0.022; in the assay with Tubastatin A, 0.566 (active); in assay [1], -0.149; with defactinib, -0.105; in assay [2] it was -0.021; with encorafenib, -0.052. Also, the log2 fold change is 0.035 in assay [3]; 0.004 with alisertib; 0.056 in the assay with gefitinib; 0.039 with pictilisib; 0.013 in the assay with crizotinib; -0.065 in assay [5]. The log2 fold change is -0.017 in the assay with duvelisib; 0.003 with gandotinib; 0.086 with tozasertib; -0.002 with doramapimod; -0.055 in the assay with bafetinib; 0.002 in assay [6].

With LZTS1 (UniProt Q9Y250), the log2 fold change is 0.054 with alvocidib; 0.326 with Tubastatin A; -0.037 in [1]; -0.101 in the assay with defactinib; 0.709 in assay [2]; -0.071 in the assay with encorafenib. The log2 fold change in assay [3] is 0.001; with alisertib, -0.022; in assay [4], 0.129; in the assay with gefitinib it was -0.08; with lapatinib it was -0.136; with pictilisib it was -0.222. Further, the log2 fold change is -0.821 in the assay with crizotinib; -0.233 in assay [5]; 0.308 in the assay with duvelisib; -0.137 with gandotinib; -0.1 with tozasertib; 0.177 in the assay with doramapimod. In addition, the log2 fold change in the assay with bafetinib was -0.268; in [6], 0.083.

KIF2A isoform 4 (UniProt O00139): the log2 fold change in the assay with alvocidib is 0; with Tubastatin A, -0.148; in assay [1], 0.005; in the assay with defactinib, 0.01; in [2], -0.024; with encorafenib it was 0.012. The log2 fold change in assay [3] was 0.093; with alisertib it was 0.004; in assay [4], -0.014; in the assay with gefitinib it was 0.011; with lapatinib, -0.004; in the assay with pictilisib, -0.006. Besides, the log2 fold change was -0.004 with crizotinib; 0.026 in assay [5]; 0.022 in the assay with duvelisib; -0.066 in the assay with gandotinib; 0.01 in the assay with tozasertib; 0.055 in the assay with doramapimod. Besides, the log2 fold change was -0.006 in the assay with bafetinib and 0.037 in assay [6].

Turning to MAST2 (UniProt Q6P0Q8), the log2 fold change was -0.096 in the assay with alvocidib; -0.06 with Tubastatin A; 0.219 in assay [1]; -0.009 in the assay with defactinib; -0.009 in assay [2]; 0.114 in the assay with encorafenib. The log2 fold change in [3] was 0.078; in assay [4] it was -0.002; with lapatinib it was 0.012; in the assay with pictilisib, 0.161; with crizotinib, -0.004; in assay [5], -0.171. Further, the log2 fold change in the assay with duvelisib is -0.065; in the assay with gandotinib, -0.07; with tozasertib, 0.148; with doramapimod, -0.034; with bafetinib it was -0.289; in [6] it was -0.092.
